# PubChem BioAssay (Tox21)
# Results filed as inconclusive are left out. Where a call stands in place of a potency, no number is given. Activity calls are given as the source filed them. Calls come from the whole dose curve.
# Target: Estrogen receptor (Homo sapiens) (UniProt P03372)
# Test: qHTS assay to identify small molecule agonists of the estrogen receptor alpha (ER-alpha) signaling pathway in the presence of an antagonist (AID 1259383); note: top concentration of the series differs between compounds; nearly all actives have a fitted effect of over 15% in size
# Conditions: VM7Luc4E2 cells, ERE-luciferase, +ICI-182,780, 22 h; series mostly up to 92.4 µM
# How it was run: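 Quantitative HTS confirmation: compounds titrated at 15 concentrations onto estrogen-deprived VM7Luc4E2 cells carrying a four-ERE luciferase construct, with ICI-182,780 present at 10.0nM final. Signal is luminescence after 22hr exposure.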
# Chain of Estrogen receptor (Homo sapiens) (P03372 whole entry, looked up): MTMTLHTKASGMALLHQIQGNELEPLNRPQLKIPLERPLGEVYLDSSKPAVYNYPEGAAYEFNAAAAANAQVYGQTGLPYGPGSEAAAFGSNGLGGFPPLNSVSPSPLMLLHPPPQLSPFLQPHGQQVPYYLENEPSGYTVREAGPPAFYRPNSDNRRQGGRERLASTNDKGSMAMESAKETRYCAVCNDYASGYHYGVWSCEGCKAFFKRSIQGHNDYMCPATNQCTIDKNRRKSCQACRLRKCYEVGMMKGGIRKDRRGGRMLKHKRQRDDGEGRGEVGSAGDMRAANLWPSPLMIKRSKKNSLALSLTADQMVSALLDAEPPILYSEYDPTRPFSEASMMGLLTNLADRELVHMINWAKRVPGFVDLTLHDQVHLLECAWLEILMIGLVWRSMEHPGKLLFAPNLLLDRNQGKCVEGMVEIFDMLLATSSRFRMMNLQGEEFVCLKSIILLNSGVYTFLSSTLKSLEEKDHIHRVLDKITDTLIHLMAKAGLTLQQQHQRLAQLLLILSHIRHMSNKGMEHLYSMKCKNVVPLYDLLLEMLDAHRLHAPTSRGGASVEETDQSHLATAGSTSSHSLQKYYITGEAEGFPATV
Compound,Potency,activation
O=c1c2ccccc2oc2ccccc12,inactive,–
Cc1cc(N)n(-c2ccccc2)n1,inactive,–
Cc1nc(C)c(C)nc1C,inactive,–
O=c1[nH][nH]c2ccccc12,inactive,–
O=C(O)c1cc(C(=O)O)c(C(=O)O)cc1C(=O)O,inactive,–
O=C(c1ccc(Cl)cc1)c1ccc(Cl)cc1,inactive,–
CCCCCCOC(=O)c1ccccc1,inactive,–
CC1(C)[C@@H]2CC[C@]3(C2)[C@@H]1C(=O)CCC3(C)C,inactive,–
NC(=O)c1ccccc1C(N)=O,inactive,–
CCCCCO,inactive,–
CC(C)(C)c1cc(C=O)cc(C(C)(C)C)c1O,inactive,–
O=C(O)c1ccc(O)c(O)c1,inactive,–
COc1ccc(/C(C)=C/C(=O)O)c(OC)c1,inactive,–
Cc1c(N=C=O)cccc1N=C=O,inactive,–
O=C1CCCN1CCO,inactive,–
CC1=CC(=C(c2ccc(N)cc2)c2ccc(N)cc2)C=CC1=N,–,0.281% [at 8.39 µM] (inactive)
CC1(C)CC(O)CC(C)(C)N1[O],inactive,–
CCOC(=O)CC(O)(CC(=O)OCC)C(=O)OCC,inactive,–
O=C1OC(=O)C2CC=CCC12 (stereo not drawn),inactive,–
CCCc1ccc(OC)cc1,inactive,–
CC(=O)c1ccc(Cl)c(Cl)c1Cl,inactive,–

# Test system: not listed separately
# Test: qHTS assay to identify small molecule agonists or antagonists of the thyroid stimulating hormone receptor (TSHR) signaling pathway - wild type cell line counter screen (AID 1259384)
# Conditions: HEK293 wild type, cAMP HTRF counter-screen, active compounds read high; series mostly up to 92.4 µM
# How it was run: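 Wild-type Hek293 cells, 800/well, 18 h at 37C, then compound with Ro20-1724 for 30 min RT. cAMP by HTRF (cAMP-d2/anti-cAMP cryptate), 1 h RT, fluorescence read. 15 concentrations, triplicates.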
Compound,outcome,cAMP activity change
O=c1c2ccccc2oc2ccccc12,inactive,–
Cc1cccc(C)c1NC(=O)CN1CCCC1,inactive,–
Cc1cc(N)n(-c2ccccc2)n1,inactive,–
Cc1nc(C)c(C)nc1C,inactive,–
O=C(O)c1ccccc1[N+](=O)[O-],inactive,–
O=c1[nH][nH]c2ccccc12,inactive,–
O=C(OC1C[C@H]2CC[C@@H](C1)[N+]21CCCC1)C(O)(c1ccccc1)c1ccccc1 (stereo partly drawn),inactive,–
O=C(c1ccc(Cl)cc1)c1ccc(Cl)cc1,inactive,–
CCCCCCOC(=O)c1ccccc1,inactive,–
CC(O)C(C)O (stereo not drawn),inactive,–
CC1(C)[C@@H]2CC[C@]3(C2)[C@@H]1C(=O)CCC3(C)C,inactive,–
FC1(F)C(F)(F)C(F)(F)C2(F)C(F)(C1(F)F)C(F)(F)C(F)(F)C1(F)C(F)(F)C(F)(F)C(F)(F)C(F)(F)C12F (stereo not drawn),inactive,–
c1ccc(CN(Cc2ccccc2)Cc2ccccc2)cc1,inactive,–
O=C(O)c1ccc(O)c(O)c1,inactive,–
O=[N+]([O-])c1ccccc1CCO,inactive,–
CCC(C)CCCC(C)(C)O (stereo not drawn),inactive,–
Cc1c(N=C=O)cccc1N=C=O,inactive,–
CC(C)Cc1nccs1,inactive,–
CO[C@@H]1COCC[C@@H]1N[C@@H]1CC[C@@](C(=O)N2CCc3ncc(C(F)(F)F)cc3C2)(C(C)C)C1,inactive,–
NCCOCCOCCN,inactive,–
O=C1CCCN1CCO,inactive,–
CC1=CC(=C(c2ccc(N)cc2)c2ccc(N)cc2)C=CC1=N,–,-1.93% [at 8.39 µM] (inactive)
C=CC(C)CCC=C(C)C (stereo not drawn),inactive,–
CC1(C)CC(O)CC(C)(C)N1[O],inactive,–
CCOC(=O)CC(O)(CC(=O)OCC)C(=O)OCC,inactive,–
O=C1OC(=O)C2CC=CCC12 (stereo not drawn),inactive,–
CCCc1ccc(OC)cc1,inactive,–
